Screening data from PubChem.
TDP1 cell CPT – DT40-hTDP1 cell growth loss with CPT | chicken DT40 Tdp1-/-;hTDP1 cells + 20 nM CPT, ATP luminescence, 48 h | AID 686979 | Potency, µM (highest dose often 46.2 µM), inactives show at the top dose activity change, negative = growth inhibition, hits mostly inhibitors | 420,000 compounds, 12% hits; note: potency is the fitted concentration of half-maximal effect; nearly all actives have a fitted effect of over 55% in size
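Cell growth measured by CellTiter-Glo luminescence after a minimum 48 h, 37 C compound exposure with 20 nM CPT in Tdp1-knockout DT40 cells stably expressing hTDP1, seeded 400/well; qHTS titration format.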
IL-1B inflam inh – inhibitors of inflammasome signaling (IL-1 beta secretion); THP-1 LPS/ATP IL-1B secretion, AlphaLISA, 16 h; active compounds read low; activity change, % at 57.5 µM; 360,000 compounds, 4.7% hits; AID 743279; in the data active = activity change below about -50%; inconclusive = mostly about -30% to -49%
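Secreted IL-1B measured by AlphaLISA bead assay after 16 h compound exposure of THP-1 cells; compounds (final up to 57.5 uM) added 1 h before LPS (250 ng/mL) and ATP (1.25 mM) stimulation; lower signal means less secretion.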
HT1080 IDH1KD tx – toxicity to HT-1080 IDH1 knockdown cells (counter line). AID 686971. 360,000 compounds, 2% hits. Potency, µM (titrated, usually from 46.1 µM), inactives show at the highest dose activity, negative = toxicity, hits mostly cytotoxic. HT-1080 IDH1 knockdown viability, ATP luminescence, 48 h;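 note: potency is the fitted concentration of half-maximal effect; 0% = DMSO wells and -100% = cell-free medium wells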
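Assay cells: HT-1080 with IDH1 knockdown, 750 per well, RPMI/5% FBS. Exposure: 48 h at 37 °C following 2 h pre-incubation. Read: CellTiter-Glo luminescence; fitted concentration-response, curve class assigned.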
DT40 TDP1 no CPT – qHTS for Inhibitors of human tyrosyl-DNA phosphodiesterase 1 (TDP1): qHTS in cells in absence of CPT; Potency, µM (highest dose often 46.2 µM), for the others: at the highest dose activity change, negative = growth inhibition, actives largely listed as inhibitors; 420,000 compounds, 15% hits; AID 686978, 2013; DT40 Tdp1-/- hTDP1 cells, no CPT, ATP luminescence, 48 h; note: potency is the fitted concentration of half-maximal effect; nearly all actives have a fitted effect of over 55% in size
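A cellular qHTS used chicken DT40 cells lacking endogenous Tdp1 but carrying stably transfected human TDP1. Compounds were applied without camptothecin, and cell growth kinetics were judged by ATP-dependent luminescence after ≥48 hr.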
HT1080NT lethal – kills 2HG-producing HT-1080-NT fibrosarcoma cells | 360,000 compounds, 1.6% hits | AID 686970 | HT-1080-NT fibrosarcoma viability, CellTiter-Glo ATP luminescence, 48 h | Potency, µM (top dose mostly 46.1 µM), inactives show at the highest dose activity, negative = less viability, most hits filed as cytotoxic;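 note: NT is the 2HG producing partner of a matched IDH1 knockdown line; potency is the fitted concentration of half-maximal effect; 0% = DMSO-treated cells and -100% = media-only wells without cells; nearly all actives have a fitted effect of over 55% in size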
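Luminescent CellTiter-Glo readout after 48 hours of compound exposure at 37 degrees C defined viability of HT-1080-NT cells. Activity was normalized to DMSO wells and cell-free media wells; concentration-response curves were fitted and assigned curve classes.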
* marks the source's active call; other numbers are inactive results; ? = inconclusive; nt = not tested or not shown; [ ] = dose if it differs, or a comment. This is a sample that favours compounds with a hit; in the whole collection about 19% have one here. Unless noted, calls come from the whole dose curve; as a rule, active = well fitted curve in the direction sought with a large enough effect; inconclusive = small, poorly fitted or top-dose-only effect, or another doubt; inactive = no such curve, though single readings can be large; an effect the other way counts as inactive or inconclusive. Unless noted, % is set by controls: 0 for no effect and ±100 for the full control effect.

SMILES | TDP1 cell CPT | IL-1B inflam inh | HT1080 IDH1KD tx | DT40 TDP1 no CPT | HT1080NT lethal
CCOC(=O)N1CCC(n2c(SCC(=O)N3CCC(C)CC3)nc3ccccc3c2=O)CC1 | 16µM* | ? | -18% | ? | -5%
NC(=O)C1CCN(Cc2nc3ccccc3c(=O)[nH]2)CC1 | 4% | 15 | 6% | -2% | 5%
Cc1cccc(NC(=O)CNC(=O)CCNC(=O)c2ccc(C(C)(C)C)cc2)c1C | -11% | 4 | 0% | ? | 6%
CC(=O)c1ccc(N2CCN(C(=O)c3cc4ccc5cccnc5c4[nH]3)CC2)cc1 | 15µM* | nt | nt | 18µM* | nt
C/C(=N\NC(=O)CCCNc1ccc(C)cc1)c1ccccn1 | 5.8µM* | 12 | ? | 5.2µM* | -4%
O=C(CCn1ccc2cc(S(=O)(=O)N3CCCC3)ccc21)NCc1cccc(Br)c1 | 18µM* | nt | nt | ? | nt
COc1cccc(-n2nnc(S(=O)(=O)c3ccc(C)cc3)c2N)c1 | ? | 0 | 1% | 23µM* | 0%
O=C(Nc1cccnc1)c1cc(-c2ccc(Br)cc2)nc2ccccc12 | ? | -77* | ? | ? | ?
CCN(CC)CCCNC(=O)c1oc2c(c1C)-c1nn(Cc3ccc(Cl)cc3)cc1CC2 | ? | nt | nt | 18µM* | nt
CCNS(=O)(=O)c1c(C)cc(N2CCCC2=O)cc1C | -11% | 5 | -17% | -20% | -10%
C/C(=N\NC(=O)c1cc2ccccc2cc1O)c1cc2ccccc2o1 | ? | 101 | ? | 15µM* | ?
COC(=O)N1C(=O)[C@](c2ccsc2)(C(C)C)N1C(=O)OC | 15µM* | -99* | -10% | ? | -3%
O=C(CCc1ccccc1)N=C1SC2CS(=O)(=O)CC2N1Cc1ccc(F)cc1 (stereo unspecified) | ? | -6 | -3% | -14% | 2%
Cc1ccnc(N/C=C(/NC(=O)c2ccccc2)C(=O)N/N=C\c2ccc(Cl)cc2)n1 | ? | -9 | 12% | ? | 25%
CCOc1ccc2nc(/N=C/c3c(C)[nH]n(-c4ccc(C)cc4)c3=O)sc2c1 | 16µM* | -6 | ? | ? | ?
CS(=O)(=O)c1ccc(C(=O)OCC(=O)c2ccc(Cl)s2)cc1 | -8% | 26 | 0% | -2% | -5%
Cc1ccc(-n2c(C)cc(C(=S)N3CCOCC3)c2C)cc1C | 23µM* | -67* | 17%[9.24 µM] | 15µM* | ?
COc1ccc(NC(=O)Cn2cnc3ccc(S(=O)(=O)N4CCC(C)CC4)cc3c2=O)cc1OC | 26µM* | nt | nt | ? | nt
COc1cc(NC(=S)N2CCN(C)CC2)cc(OC)c1 | -1% | -2 | 6% | 5% | -3%
COC(=O)N1C(=O)[C@](c2ccc(OC)cc2)(C(C)C)N1C(=O)OC | 21µM* | -92* | 0% | 16µM* | -3%
COC(=O)C1(CCSC)NC(c2ccc(O)c(OC)c2)C2C(=O)N(c3ccc(C)cc3)C(=O)C21 (stereo unspecified) | 19% | 47 | -7% | -7% | -12%
Cc1ccccc1C(=O)Nc1ccc(C(=O)O)cc1NC(=O)c1ccccc1C | 2% | 8 | 3% | -1% | 0%
OCCC1CN(Cc2cccc3c2OCO3)CCN1C1CCCCC1 (stereo unspecified) | -12% | 7 | -2% | -22% | -6%
COc1ccc(C(CNC(=O)COc2ccc(Cl)c(C)c2)N2CCOCC2)cc1 (stereo unspecified) | 21µM* | nt | nt | ? | nt
CCOc1cc(CNC(=O)c2ccc3c(c2)nc2n3CCCCC2)ccc1OC | -13% | nt | nt | -11% | nt
SMILES | TDP1 cell CPT | IL-1B inflam inh | HT1080 IDH1KD tx | DT40 TDP1 no CPT | HT1080NT lethal
Cc1ccc(S(=O)(=O)C2(C(=O)NCc3ccc4c(c3)OCO4)CC2)cc1 | ? | 17 | 0% | 18µM* | 1%
COc1cccc(CSc2nnc(-c3ccncc3)n2N)c1 | 3% | 4 | 13% | -1% | 16%
Cc1cccnc1NC(=O)c1ccccc1NC(=O)C(C)(C)C | -15% | 0 | 13% | 18% | 10%
COc1ccc(C)cc1CN1C(=O)c2ccccc2C1=O | 8% | 11 | 4% | ? | 5%
O=C(c1ccc(S(=O)(=O)N2CCCCC2)cc1)N1CCN=C1SCc1cccnc1 | 16µM* | 1 | 2% | ? | 1%
O=C(/C=C/c1ccccc1)NC(NC(=S)Nc1ccc(Cl)cc1)C(Cl)(Cl)Cl (stereo unspecified) | 16µM* | ? | 18µM* | 5.2µM* | ?
COc1ccc(-c2cn3c(n2)sc2cc(C(=O)NCc4cccs4)ccc23)cc1 | 10µM* | nt | nt | 13µM* | nt
O=C(CSc1nc2ccccc2c(=O)n1NC(=O)Cc1ccccc1)NCCc1ccccc1 | -9% | -12 | 10% | -15% | 0%
CC(=O)CSc1cc(C)nc2c(-c3ccccc3)c(C)nn12 | 13% | 8 | 12% | ? | 20%
CC1(C)CC(=O)C/C(=N\NC(=O)C2C3CCCCC32)C1 (stereo unspecified) | 0% | 11 | 9% | 0% | 3%
Cn1c(=O)c2c(nc(N3CCCCCC3)n2CC(O)COc2ccccc2)n(C)c1=O (stereo unspecified) | 23µM* | 16 | -1% | 18µM* | -5%
Nc1c(N(CCC2=CCCCC2)C(=O)COc2ccc(F)cc2Cl)c(=O)[nH]c(=O)n1Cc1ccccc1 | 5.8µM* | -55* | 10µM* | 6.5µM* | 18µM*
COc1ccc(Cl)cc1-c1cc(C(=O)Nc2ccc(F)cc2)[nH]n1 | ? | 0 | -18% | -10% | -20%
O=C(CCc1nc2cccnc2n1Cc1cccs1)Nc1cccc(C(F)(F)F)c1 | 16µM* | nt | nt | 10µM* | nt
CCCCCCCCCCCCN1C/C(=C\C(=O)OCC)c2cc(C(F)(F)F)ccc2S1(=O)=O | ? | 32 | -2% | ? | -3%
O=C(O)c1ccccc1C(=O)c1ccc(F)c(F)c1 | -4% | 0 | 1% | 3% | 6%
CC1=C(C(=O)OCc2ccccc2)C(c2cccc([N+](=O)[O-])c2)NC(=O)N1 (stereo unspecified) | ? | -2 | -1% | 18µM* | 7%
Oc1ccccc1N=Cc1c(O)ccc2ccccc12 | ? | 35 | 18µM* | -17% | ?
COc1ccc(C2c3[nH]c4ccccc4c3CCN2C(=O)CCC2CCCC2)cc1 (stereo unspecified) | 21µM* | nt | nt | ? | nt
COc1ccc(NC(=O)CSCC(=O)N(C)CC(=O)Nc2ccc(Cl)c(C(F)(F)F)c2)cc1 | ? | -7 | -28% | ? | ?
N#Cc1ccc(C(=O)NC2CCCCCCC2)cc1 | -21% | -3 | -10% | ? | 2%
